Results from PubChem BioAssay (NCATS).
Records with an inconclusive call do not appear. Calls of active or inactive are those of the source. Calls come from the whole dose curve; as a rule, active = well fitted curve in the direction sought with a large enough effect; inconclusive = small, poorly fitted or top-dose-only effect, or another doubt; inactive = no such curve, though single readings can be large; an effect the other way counts as inactive or inconclusive.

What was measured:
[1] = Cell Viability - H-4-II-E (AID 543); note: % is set by controls: 0 for no effect and ±100 for the full control effect; nearly all actives have a fitted effect of over 35% in size
Outline: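 Rat hepatoma H-4-II-E cells (1500/well) were plated, incubated 5 hr at 37 °C, then exposed to compounds for 40 hr at 37 °C. Cellular ATP was read by CellTiter-Glo luminescence; AC50 came from Hill-equation fits of concentration-response data.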

[2] = Cell Viability - SH-SY5Y (AID 544); settings: SH-SY5Y neuroblastoma cell viability; viability change, negative = cytotoxic: at 92.2 µM (top of the series); note: nearly all actives have a fitted effect of over 55% in size
Outline: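 Human neuroblastoma SH-SY5Y cells (1500/well) in complete medium were exposed to compounds for 40 hr at 37 °C; intracellular ATP was then quantified by CellTiter-Glo luminescence after 20 min at room temperature. AC50 came from Hill-equation concentration-response fits.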

[3] = Cell Viability - Renal Proximal Tubule (AID 545); note: nearly all actives have a fitted effect of over 40% in size
Outline: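 Primary rat renal proximal tubule cells (1000/well) were treated with compounds for 40 hr at 37 °C in complete medium. Intracellular ATP was measured by CellTiter-Glo luminescence, and AC50 values came from Hill-equation fits of concentration-response data.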

[4] = Cell Viability - Mesenchymal (AID 546);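 note: cells exposed to compound for 40 hours before reading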
Outline: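 AC50 values reflect the drop in intracellular ATP in a human kidney mesenchymal line derived from normal glomeruli. Treatment lasts 40 hr at 37 °C in complete medium, and the signal comes from CellTiter-Glo luminescence.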

[5] = Cellular Toxicity (caspase-3) HepG2 (AID 654);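 note: cells exposed to compound for 16 hours before reading; 0% = DMSO alone and 100% = caspase signal from 100 µM tamoxifen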
Outline: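 HepG2 cells (1500/well) in complete medium were treated with compounds for 16 hr at 37 °C. Caspase-3/7 activity was then read as luminescence from peptide-aminoluciferin cleavage. AC50 came from Hill fits, normalized to DMSO and 100 uM tamoxifen.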

[6] = Cellular Toxicity (caspase-3) Jurkat (AID 655); settings: Jurkat caspase-3 activation, luminescence; caspase-3 activation: at 92.2 µM (top of the series), DMSO = 0%, tamoxifen = 100%;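 note: cells exposed to compound for 16 h at 37 °C before reading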
Outline: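 Jurkat cells (5000/well) in complete medium were treated with compounds for 16 hr at 37 °C, then Caspase-Glo 3/7 luminescence was read after 20 min at room temperature. Data normalized to DMSO (basal) and 100 uM tamoxifen (100%); AC50 from Hill fit.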

[7] = Cellular Toxicity (caspase-3) SHSY5Y (AID 657)
Outline: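 SH-SY5Y human neuroblastoma cells (1500/well) were treated with compounds for 16 h at 37 °C, then Caspase-Glo 3/7 luminescence was read after 1 h at room temperature. Data normalized to DMSO and 10 uM staurosporine; AC50 from Hill fits.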

[8] = Cellular Toxicity (caspase-3) BJ (AID 658);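 note: 0% = DMSO basal and 100% = 10 µM staurosporine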
Outline: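 Readout: Caspase-Glo 3/7 luminescence increase in BJ cells after 16 hr treatment at 37 °C. Staurosporine and tamoxifen served as positive controls; AC50 values came from Hill modelling of data normalized to DMSO and 10 uM staurosporine.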

[9] = Cellular Toxicity (caspase-3) MRC-5 (AID 659);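 note: 0% = DMSO basal and 100% = 10 µM staurosporine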
Outline: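 Concentration-dependent caspase 3/7 activation is measured in human normal lung fibroblasts (MRC-5) following 16-hour treatment. AC50 values come from standard Hill-equation modeling of luminescence normalized to DMSO and 10 uM staurosporine.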

[10] = Cellular Toxicity (caspase-3) HUV-EC-C (AID 656)
Outline: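 HUV-EC-C endothelial cells, 1000/well, were pre-incubated 5 hr at 37°C, then exposed to compounds for 16 hr at 37°C. Caspase-Glo 3/7 luminescence was read after 20 min at room temperature. AC50 came from Hill fits, normalized to DMSO and 100 uM tamoxifen.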

C=CCCCCCCC=C
inactive: Potency [1] | Potency [2] | Potency [3] | Potency [4] | Potency [5] | caspase-3 activation [6] 2.57% | outcome [7] | outcome [8] | outcome [9]

C/C=C1\CC2C=CC1C2 (centres undefined)
inactive: Potency [1] | Potency [2] | Potency [3] | Potency [4] | Potency [5] | caspase-3 activation [6] -1.14% | outcome [10] | outcome [8] | outcome [9]

CC(C)(O)C(=O)O
inactive: Potency [1] | Potency [2] | Potency [3] | Potency [4] | Potency [5] | caspase-3 activation [6] -0.979% | outcome [10] | outcome [7] | outcome [9]

NC(=O)CCCCC(N)=O
inactive: Potency [1] | Potency [2] | Potency [3] | Potency [4] | Potency [5] | caspase-3 activation [6] 2.15% | outcome [10] | outcome [8] | outcome [9]

NC(=O)NC(N)=O
inactive: Potency [1] | Potency [2] | Potency [3] | Potency [4] | Potency [5] | caspase-3 activation [6] 0.487% | outcome [10] | outcome [9]

Cc1ccc(C(=O)O)cc1
inactive: Potency [1] | Potency [2] | Potency [3] | Potency [4] | Potency [5] | caspase-3 activation [6] 1.89% | outcome [10] | outcome [7] | outcome [9]

CCCCC(CC)C(=O)O (centres undefined)
inactive: Potency [1] | Potency [2] | Potency [3] | Potency [4] | Potency [5] | caspase-3 activation [6] 1.13% | outcome [10] | outcome [7] | outcome [9]

C1COC1
inactive: Potency [1] | Potency [2] | Potency [3] | Potency [4] | Potency [5] | caspase-3 activation [6] -0.0782% | outcome [7] | outcome [8] | outcome [9]

Cc1ccc2ccccc2c1[N+](=O)[O-]
inactive: Potency [1] | Potency [2] | Potency [3] | Potency [4] | Potency [5] | caspase-3 activation [6] -0.271% | outcome [10] | outcome [7] | outcome [9]

ClCCl
inactive: Potency [1] | Potency [2] | Potency [3] | Potency [4] | Potency [5] | caspase-3 activation [6] 1.06% | outcome [7] | outcome [8] | outcome [9]

Cc1ccccc1C=O
inactive: Potency [1] | Potency [2] | Potency [3] | Potency [4] | Potency [5] | caspase-3 activation [6] 0.742% | outcome [10] | outcome [8] | outcome [9]

O=C(O)c1ccc(C(=O)O)cc1
inactive: Potency [1] | Potency [2] | Potency [3] | Potency [4] | Potency [5] | caspase-3 activation [6] 1.28% | outcome [10] | outcome [9]

CCCCCCCCC
inactive: Potency [1] | Potency [2] | Potency [3] | Potency [4] | Potency [5] | caspase-3 activation [6] 0.991% | outcome [10] | outcome [8] | outcome [9]

Oc1c(Cl)ccc(Cl)c1Cl
inactive: Potency [1] | Potency [2] | Potency [3] | Potency [4] | Potency [5] | caspase-3 activation [6] 0.893% | outcome [10] | outcome [8] | outcome [9]

COc1ccc(OC)cc1
inactive: Potency [1] | Potency [2] | Potency [3] | Potency [4] | Potency [5] | caspase-3 activation [6] 0.323% | outcome [10] | outcome [8] | outcome [9]

Cc1cc(C)cc([N+](=O)[O-])c1
inactive: Potency [1] | Potency [2] | Potency [3] | Potency [4] | Potency [5] | caspase-3 activation [6] -1.49% | outcome [10] | outcome [8] | outcome [9]

c1ccsc1
inactive: Potency [1] | Potency [2] | Potency [3] | Potency [4] | Potency [5] | caspase-3 activation [6] 0.61% | outcome [7] | outcome [8] | outcome [9]

CN(C)CCCNCCCN
inactive: Potency [1] | Potency [2] | Potency [3] | Potency [4] | Potency [5] | caspase-3 activation [6] 2.48% | outcome [7] | outcome [8] | outcome [9]

NS(=O)(=O)O
inactive: Potency [1] | Potency [2] | Potency [3] | Potency [4] | Potency [5] | caspase-3 activation [6] 0.859% | outcome [7] | outcome [8] | outcome [9]

O=C(O)c1cccc([N+](=O)[O-])c1
inactive: Potency [1] | Potency [2] | Potency [3] | Potency [4] | Potency [5] | caspase-3 activation [6] 0.351% | outcome [10] | outcome [9]

C=CC(=O)NC(C)C
inactive: Potency [1] | Potency [2] | Potency [3] | Potency [4] | Potency [5] | caspase-3 activation [6] -1.34% | outcome [10] | outcome [8] | outcome [9]

C=C(C)C(N)=O
inactive: Potency [1] | Potency [2] | Potency [3] | Potency [4] | Potency [5] | caspase-3 activation [6] -0.182% | outcome [10] | outcome [8] | outcome [9]

C=CCCC
inactive: Potency [1] | Potency [2] | Potency [3] | Potency [4] | Potency [5] | caspase-3 activation [6] -0.379% | outcome [7] | outcome [8] | outcome [9]

Nc1cc(S(=O)(=O)O)ccc1O
inactive: Potency [1] | Potency [2] | Potency [3] | Potency [4] | Potency [5] | caspase-3 activation [6] -0.212% | outcome [10] | outcome [7] | outcome [9]

Cc1ccc(CO)cc1
inactive: Potency [1] | Potency [2] | Potency [3] | Potency [4] | Potency [5] | caspase-3 activation [6] 2.2% | outcome [7] | outcome [8] | outcome [9]

S=C([S-])NCCNC(=S)[S-].[Zn+2]
inactive: Potency [1] | Potency [2] | Potency [3] | Potency [4] | Potency [5] | caspase-3 activation [6] 5.46% | outcome [10] | outcome [8] | outcome [9]

Cc1ccc(Br)cc1
inactive: Potency [1] | Potency [2] | Potency [3] | Potency [4] | Potency [5] | caspase-3 activation [6] 0.635% | outcome [10] | outcome [7] | outcome [9]

Nc1cccc([N+](=O)[O-])c1
inactive: Potency [1] | Potency [2] | Potency [3] | Potency [4] | Potency [5] | caspase-3 activation [6] 0.664% | outcome [10] | outcome [7] | outcome [9]
